VP16 counter: Gal4-VP16 reporter inhibition counter-screen | AID 2546 | 310,000 compounds, 3.5% hits | Drosophila S2 Gal4-VP16 UAS-luciferase, luminescence, 20 h | Potency, µM (titrated, usually from 53.6 µM), hits mostly inhibitors;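 note: Gal4-VP16 expression switched on by copper sulfate through the metallothionein promoter; nearly all actives have a fitted effect of over 50% in size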
ALOX12 inh: inhibitors of human 12S-lipoxygenase ALOX12 | P18054 | purified 12hLO, xylenol orange hydroperoxide absorbance | Potency, µM (top dose mostly 108 µM), usual class: inhibitors | 580,000 compounds, 1.1% hits | AID 1671190
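Purified human 12hLO (150 nM final) in 25 mM Hepes, 0.01% Triton X-100, pH 7.0 was preincubated 15 min at room temperature with compound. Then 40 uM arachidonic acid was added, 30 min. Hydroperoxide was read by Fe-XO absorbance ratio 573/405 nm.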
TDP1 cell noCPT: qHTS for Inhibitors of human tyrosyl-DNA phosphodiesterase 1 (TDP1): qHTS in cells in absence of CPT. DT40 Tdp1-/- hTDP1 cells, no CPT, ATP luminescence, 48 h. Potency, µM (doses to about 46.2 µM), actives largely listed as inhibitors. 420,000 compounds, 15% hits. AID 686978, 2013; note: nearly all actives have a fitted effect of over 55% in size
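Camptothecin absent (DMSO only). Human TDP1-complemented DT40 knockout cells, 400 cells/well, 37 °C for minimum 48 hr; ATP measured via CellTiter-Glo, 30 min dark incubation, luminescence.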
DT40 TDP1 CPT: DT40-hTDP1 cell growth loss with CPT | chicken DT40 Tdp1-/-;hTDP1 cells + 20 nM CPT, ATP luminescence, 48 h | Potency, µM (doses to about 46.2 µM), actives largely listed as inhibitors | AID 686979 | 420,000 compounds, 12% hits; note: nearly all actives have a fitted effect of over 55% in size
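Cell growth measured by CellTiter-Glo luminescence after a minimum 48 h, 37 C compound exposure with 20 nM CPT in Tdp1-knockout DT40 cells stably expressing hTDP1, seeded 400/well; qHTS titration format.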
ELG1 DNA repair: ELG1-dependent DNA repair inhibition. 330,000 compounds, 2.3% hits. HEK293T ELG1-luciferase reporter, luminescence, 16 h; DNA damage induced by 5-fluorouridine. Potency, µM (highest dose often 46.1 µM), most hits filed as inhibitors; note: nearly all actives have a fitted effect of over 55% in size
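Cells (2,000 per well) received 5-fluorouridine plus test compound or DMSO and were incubated 16 hr at 37 °C, 5% CO2. Luciferase activity was read by luminescence 30 min after ONE-Glo addition; signal suppression marked inhibition of damage-induced ELG1 function.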
RORg inh: blocks mouse ROR gamma transcriptional activity. P51450. Drosophila S2 Gal4-RORgamma UAS-luciferase reporter, 20 h. Potency, µM (series often up to 53.6 µM), most hits filed as inhibitors. 310,000 compounds, 5.4% hits. AID 2551; note: nearly all actives have a fitted effect of over 60% in size
Target sequence (P51450 whole entry, looked up, the tested form may be a part): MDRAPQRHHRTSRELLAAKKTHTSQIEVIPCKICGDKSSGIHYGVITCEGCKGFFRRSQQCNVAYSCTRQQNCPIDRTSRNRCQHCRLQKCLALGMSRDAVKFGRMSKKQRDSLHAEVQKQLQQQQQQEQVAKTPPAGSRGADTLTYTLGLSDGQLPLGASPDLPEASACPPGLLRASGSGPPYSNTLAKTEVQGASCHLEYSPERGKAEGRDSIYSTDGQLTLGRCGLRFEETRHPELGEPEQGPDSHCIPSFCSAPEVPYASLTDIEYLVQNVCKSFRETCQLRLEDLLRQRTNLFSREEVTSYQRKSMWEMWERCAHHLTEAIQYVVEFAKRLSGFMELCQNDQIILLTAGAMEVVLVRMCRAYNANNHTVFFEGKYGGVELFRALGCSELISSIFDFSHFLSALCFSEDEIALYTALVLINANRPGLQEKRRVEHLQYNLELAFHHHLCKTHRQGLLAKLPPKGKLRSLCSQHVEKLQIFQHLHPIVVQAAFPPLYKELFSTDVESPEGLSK
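A Gal4/UAS one-hybrid system in insect cells: metallothionein-promoter Gal4–ROR gamma fusion plus Photinus luciferase reporter. Copper sulfate 700 uM final, 20 hr ambient incubation, luminescent detection after 10 min with reagent.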
Hits are given with their value; . = inactive; ? = inconclusive; / = not tested or not shown; [ ] = another dose, or the depositor's remark. An excerpt weighted towards active compounds, which were near 15% of everything screened. Calls come from the whole dose curve; as a rule, active = well fitted curve in the direction sought with a large enough effect; inconclusive = small, poorly fitted or top-dose-only effect, or another doubt; inactive = no such curve, though single readings can be large; an effect the other way counts as inactive or inconclusive.

SMILES	VP16 counter	ALOX12 inh	TDP1 cell noCPT	DT40 TDP1 CPT	ELG1 DNA repair	RORg inh
O=C(CSCc1ccc(F)cc1)N1CCN(c2ccc(F)cc2)CC1	.	.	13µM	?	.	?
CN(C)c1cccc(C(=O)Nc2nc3ccc(S(=O)(=O)N4CCCC4)cc3s2)c1	/	.	8.2µM	6.5µM	/	/
COc1ccc(CNc2ccnc(-c3ccoc3)n2)c(OC)c1	.	?	.	.	/	.
Cc1cc(C)c(S(=O)(=O)N2CCCC(C(=O)NCCC3=CCCCC3)C2)c(C)c1 (stereo not drawn)	.	.	20.6µM	?	?	.
CCCN(CCC)C(=O)c1ccc(CN2C(=O)NC3(CCS(=O)(=O)CC3)C2=O)cc1	/	.	/	/	/	/
CCOC(=O)c1cc(CC)sc1NC(=O)CSc1nc2ccccc2c(=O)n1Cc1ccco1	.	.	?	?	.	.
N#CC1=C(N)Oc2n[nH]c(-c3ccc4ccccc4c3)c2C1c1ccc(O)cc1 (stereo not drawn)	/	.	/	/	/	/
O=C1CC(c2noc(-c3cc(F)ccc3Cl)n2)CN1c1ccc(F)cc1 (stereo not drawn)	/	.	/	/	/	/
COc1ccc(-c2nnc(SCC(=O)NCc3ccc(C)cc3)nc2-c2ccc(OC)c(OC)c2)cc1OC	/	.	18.4µM	14.6µM	/	/
CCc1cc(C(=O)NCCN2Cc3ccccc3OC(c3ccsc3)C2)n(C)n1 (stereo not drawn)	/	.	21µM	?	/	/
CC1(C(=O)NCc2cccnc2)CCC(=O)N1Cc1ccccc1Cl (stereo not drawn)	/	.	/	/	/	/
COc1ccccc1NC(=S)NC(=O)CCc1ccccc1	10µM	.	.	.	.	13µM
CC(NC(=S)NC(=O)c1cccs1)c1ccccc1 (stereo not drawn)	/	25.1µM	18.4µM	.	.	/
COc1ccc(-c2ccc(C3C4C=CCC(C)C4C(=O)N3Cc3ccccc3)c(F)c2)cc1 (stereo not drawn)	.	/	/	/	/	.
O=C1CSC(=Nc2ccc(F)cc2)N1	.	.	.	.	.	.
Cc1cc(C)cc(CN2CCC(Oc3ccc(C(=O)N4CCCC4)cc3)CC2)c1	.	.	23µM	21µM	.	.
O=C(NNC(=S)Nc1ccc(Cl)cc1)c1ccccc1	.	.	?	.	?	?
O=c1cc(-c2ccc([N+](=O)[O-])cc2)c2cc3c(cc2[nH]1)OCCO3	.	.	10µM	?	.	.
Cc1nc(-c2ccccc2)sc1-c1ccc(SCC(=O)Nc2cccc(C(F)(F)F)c2)nn1	/	.	.	?	/	/
Cc1nn(-c2ccccc2)c(C)c1/C=N/NC(=O)c1cc(-c2cccc3ccccc23)n[nH]1	.	.	16µM	?	16µM	?
c1ccn2cc(C34CC5CC(CC(C5)C3)C4)nc2c1	22µM	.	18µM	?	.	5.6µM
N=c1c(C(=O)NCCN2CCOCC2)cc2c(=O)n3ccccc3nc2n1CCc1ccccc1	.	.	23.1µM	?	.	.
CC1=C(C(=O)N(C(C)C)C(C)C)CC(CC(=O)NC2CCCC2)C(=O)N1CCC1=CCCCC1 (stereo not drawn)	/	.	23µM	?	/	/
CCn1c(SCc2cc(OC)c(OC)cc2Br)nc2cc(S(N)(=O)=O)ccc21	/	.	/	/	/	/
COc1ccccc1-c1nc(C#N)c(NCc2ccccc2Cl)o1	/	.	/	/	/	/
SMILES	VP16 counter	ALOX12 inh	TDP1 cell noCPT	DT40 TDP1 CPT	ELG1 DNA repair	RORg inh
CCOc1ccccc1NC(=O)CN1C(=O)C(=O)c2ccccc21	/	.	4.1µM	5.8µM	/	/
CS(=O)(=O)N1CCN(c2ccccc2NC(=O)c2ccc3ccccc3c2)CC1	.	.	?	?	12µM	.
CCOC(=O)c1cc(NCc2ccccc2)ccc1N1CCOCC1	/	.	/	/	/	/
COc1ccc(-c2cc(C(F)(F)F)nc(N3CCN(C)CC3)n2)cc1	.	?	16µM	?	?	.
COc1ccc(OC)c(C2C(C(=O)Nc3ccccc3)=C(C)Nc3nc4ccccc4n32)c1 (stereo not drawn)	/	.	/	/	/	/
CCC(C)(C)NC(=O)CC(c1ccccc1)c1ccccc1	/	.	/	/	/	/
O=c1cc(Br)c(O)c(Br)cc1Br	/	?	18µM	?	/	/
Cn1c(=O)c2c(ncn2Cc2cccc(Cl)c2)n(C)c1=O	.	.	?	?	.	.
Cc1ccc(COc2ccccc2C(=S)N2CCCC2)cc1	?	.	21µM	?	.	16µM
COc1cccc(-n2c(SCC(=O)N3CCCc4ccccc43)nc3c([nH]c4ccccc43)c2=O)c1	/	.	?	?	/	/
N#C/C(=C/c1ccccc1)c1nc2ccccc2[nH]1	/	.	/	/	/	/
S=C(NCCc1ccccc1)Nc1ncccn1	/	?	.	.	/	/
Cc1ccc(C(=O)NC(=S)NNC(=O)c2ccccc2[N+](=O)[O-])cc1	3.2µM	32µM	?	21µM	.	3.2µM
CN(C)c1ccc(CN(CC2CCCO2)C(=O)COc2ccc(Cl)cc2)cc1 (stereo not drawn)	/	.	18µM	26µM	/	/
O=C(Cn1c(-c2ccccc2)c[n+]2ccsc12)c1ccccc1	?	.	?	20.6µM	?	.
CC(/C=C1\SC(=S)N(CCC(=O)Nc2cccc(C(=O)O)c2)C1=O)=C\c1ccccc1	.	?	.	.	.	.
O=C(CC(F)(F)F)N1CCC(N2C(=O)C(O)C23CCCCC3)CC1 (stereo not drawn)	/	.	/	/	/	/
O=NNc1nc2ccccc2n1Cc1ccccc1	2.8µM	.	2.3µM	4.6µM	?	1.8µM
CC(C)OCCCNC(=O)c1ccc2c(c1)N(S(C)(=O)=O)CC2	/	.	/	/	/	/
CCOC(=O)Cc1csc(NC(=O)c2ccc3ccccc3n2)n1	?	.	18µM	?	.	6.3µM
COc1cccc(Nc2cc(C)c3ccccc3n2)c1	.	.	?	.	?	.
CC(=O)Nc1ccc(NC(=O)C2CCCCN2S(=O)(=O)c2ccc(C(C)(C)C)cc2)cc1 (stereo not drawn)	.	.	?	23µM	?	.
Cc1ccc(N(CC(O)Cn2nc(C)cc2C)S(=O)(=O)c2ccc3ccccc3c2)cc1 (stereo not drawn)	?	?	18.4µM	?	?	?
Cc1ccnc(SCCCn2c(Br)nc3c2c(=O)[nH]c(=O)n3C)n1	/	.	/	/	/	/
Cc1ccc(S(=O)(=O)N2CCCc3ccccc32)cc1	/	.	?	.	/	/
N#Cc1ccc(CSc2nnc(-c3ccccc3)n2Cc2ccco2)cc1	.	.	29µM	?	.	.
O=C(Cc1ccc(Br)cc1)NC1CCN(C2CC2)C1 (stereo not drawn)	/	.	/	/	/	/
